HTT cytoprotect: Huntington cell model cytoprotection by ATP luminescence. PC12 HTT-Q103 induced, cytoprotection, ATP luminescence, 40 h. Potency, µM (top dose mostly 56.4 µM), inactives show cytoprotection (ATP increase), hits mostly activators. hit rate 0.14% among 230,000. AID 1471; note: potency is the fitted concentration of half-maximal effect; % of control where 0% means no effect; nearly all actives have a fitted effect of over 45% in size
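Cells were plated at 1500 per well in phenol red-free DMEM with 5% equine and 5% calf serum. Tebufenozide (100 nM final) and compounds were added, then ATPlite reagent, and luminescence was read.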
HTT aggregate: mutant huntingtin aggregation inhibition | Potency, µM (titrated, usually from 46.1 µM), for the others: at the top dose activity change, negative = inhibition, actives largely listed as inhibitors | PC12 HttQ103-GFP aggregates, Acumen cytometry, 40 h | hit rate 1.1% among 220,000 | AID 1688; note: potency is the fitted concentration of half-maximal effect; % is set by controls: 0 for no effect and ±100 for the full control effect; nearly all actives have a fitted effect of over 60% in size
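Multiplexed with ATP-based cell death, this channel scores GFP aggregates in PC12 cells expressing inducible HTTex1-Q103-GFP. Induction used 100 nM tebufenozide; compounds were tested in concentration series.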
PNC inhibitor: perinucleolar compartment assembly inhibition. PC3M PTB-GFP, PNC prevalence imaging, 16 h; active compounds read low. activity change (PNC), negative = inhibition, % at 10 µM. hit rate 3.1% among 140,000. AID 2417;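 active = readout at or below -70, meaning at least 70% loss of cells showing the perinucleolar compartment, a nuclear body marking cancer cells; inconclusive = readout between -30 and a set limit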;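 note: plate controls were DMSO wells for no effect and camptothecin positive control wells for full effect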
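Compounds are pinned in duplicate onto adhered PC3M cells stably expressing GFP-tagged PTB and incubated 16 h at 37 C. Cells are then fixed, nuclei stained with Hoechst, and PNC-positive cells counted.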
The depositor's hits bear a star; ? = inconclusive; / = no result given; ! = not active in a repeat; [ ] = dose if it differs, or a comment. This excerpt belongs to a sample that is enriched for hits. Unless noted, calls come from the whole dose curve; as a rule, active = well fitted curve in the direction sought with a large enough effect; inconclusive = small, poorly fitted or top-dose-only effect, or another doubt; inactive = no such curve, though single readings can be large; an effect the other way counts as inactive or inconclusive.

SMILES | HTT cytoprotect | HTT aggregate | PNC inhibitor
CSc1ccc(CNc2nnnn2C)cc1 | -42% | 16% | /
N#Cc1c(NC(=O)CSc2nc(N)cc(=O)[nH]2)sc2c1CCCCCC2 | -4%[10 µM] | ? | -27
O=C(NC(=S)Nc1ccc(Cl)cn1)c1cccs1 | -61% | 17% | -6
CCCn1c(SCC(=O)c2ccc(CC)cc2)n[nH]c1=O | ? | 0.89µM* | 6
O=C(NC(=S)Nc1ccccn1)c1ccc([N+](=O)[O-])cc1 | 7%[10 µM] | 10% | -85*
O=S(=O)(Nc1cccc(-c2nc3cccnc3s2)c1)c1ccc2c(c1)OCCO2 | 21% | ? | -20
COc1ccc2[nH]c3c(N4CCc5ccccc5C4)ncnc3c2c1 | -63%[10 µM] | -12%[9.22 µM] | /
Nc1ncnc(N2CCc3ccccc32)c1[N+](=O)[O-] | -7% | 2.5µM* | /
Fc1ccc(Cn2nnnc2CN2CCN(C3CCCC3)CC2)cc1 | 25%[10 µM] | -17% | 24
Cc1cc(=O)[nH]c(Nc2cccc(C(F)(F)F)c2)n1 | 11% | 11µM* | 1
Nc1nc(N)nc(-c2ccc(Cl)cc2)n1 | -21% | -5%[9.22 µM] | 6
CC(C)NC(=O)c1ccc(C2SCC(=O)N2Cc2ccccc2)cc1 (configuration not stated) | -22%[10 µM] | -1% | 138
Cc1cc(NS(=O)(=O)c2ccc(NC(=S)NC(=O)c3ccc(Cl)cc3Cl)cc2)no1 | -17% | 3% | 0
COC(=O)[C@@]1(Cc2ccc(OC)cc2)[C@H]2c3cc(C(=O)N4CCCC4)n(Cc4ccc(Cl)c(C(F)(F)F)c4)c3C[C@H]2CN1C(=O)c1ccccc1 | 10µM* | / | /
CCC1C(C#N)=C(SCC(N)=O)NC2=C1C(=O)CC(C)(C)C2 (configuration not stated) | -11%[10 µM] | -5%[9.22 µM] | /
O=C(N/N=C/c1cccc(C(F)(F)F)c1)c1ccccc1O | -25% | ? | /
O=C(c1nc2ccccc2[nH]1)c1ccccc1[N+](=O)[O-] | -12%[10 µM] | -15%[9.22 µM] | /
O=C(CCc1nc2ccccc2n1-c1ccccc1)NCCO | 5%[10 µM] | -11% | 30
O=C(COC(=O)/C=C/c1cccs1)NC(=O)Cc1ccccc1 | -2%[10 µM] | 11% | /
N#CCCn1c(=O)c(-c2ccc(F)cc2)nc2cnc(Oc3cccc(Cl)c3)nc21 | 3.2µM* | / | /
COc1ccc(CCC(C)NC2C3CC4CC(C3)CC2C4)cc1 (configuration not stated) | -9% | 20% | -108*
O=C(NC(=S)Nc1cccnc1)c1cccs1 | 21%[10 µM] | 9%[9.22 µM] | /
CC(NC(=O)/C=C/c1ccccc1)c1ccccc1 (configuration not stated) | -13%[10 µM] | -11%[9.22 µM] | /
CC(=O)OC1CCC2(C)C3CCC4(C)C(CC5CCCCC54C(C)=O)C3CC(=O)[C@@]2(O)C1 (some centres not stated) | -16%[1.9 µM] | / | /
O=C(Nc1ccc(S(=O)(=O)NC2CCCCC2)cc1)c1ccco1 | 8%[10 µM] | -20% | -100*
SMILES | HTT cytoprotect | HTT aggregate | PNC inhibitor
COC(=O)c1ccc(C2c3c(oc4cc(C)c(C)cc4c3=O)C(=O)N2CCCN(C)C)cc1 (configuration not stated) | 0%[10 µM] | 10%[9.22 µM] | /
Cc1ccccc1NC(=O)C(NC1CCCCC1)C(C)C (configuration not stated) | -5%[10 µM] | -18%[9.22 µM] | /
CCCn1c(=O)c2ccccc2n2c(SCC(=O)c3cc(C)n(CCOC)c3C)nnc12 | 10% | 11%[9.22 µM] | -15
CCN(CC)S(=O)(=O)c1ccc(C)c(NC(=S)NC2CCCCC2)c1 | 10%[10 µM] | -3%[9.22 µM] | /
CC(=O)c1cc2c(cc1N/C(=N/S(=O)(=O)c1ccc(Br)cc1)c1ccccc1)OCO2 | -34% | -12% | /
Cc1c(C)n(C)c2ccc(C(=O)NCc3cccs3)cc12 | -12%[10 µM] | -1% | -119*
COC(=O)c1ccc(C(=O)OC)c(NC(=O)CSc2nc(-c3ccco3)cc(C(F)(F)F)n2)c1 | -1%[0.074 µM] | / | /
Cc1sc(NC(=O)CCl)c(C(=O)c2ccccc2)c1C | -57%[10 µM] | ? | -7
Cc1ccc2c(c1)CC1(CN2C)C(=O)OC(C)(C)OC1=O | -9% | ? | 22
Cc1ccccc1C1CC(=O)Oc2ccc(O)cc21 (configuration not stated) | 14%[96.6 µM] | / | /
CCN(CC)c1ccc(N=Cc2ccc([N+](=O)[O-])o2)cc1 | 3%[10 µM] | 14µM* | ?
CC(C)(C)NC(=O)NC(=O)CSc1cccc(C(F)(F)F)c1 | 10%[10 µM] | -5% | /
COc1ccc(N2CCN(C(=O)CN(c3ccccc3)S(C)(=O)=O)CC2)cc1 | -13%[10 µM] | -2% | ?
O=C(OCc1ccccc1F)c1ccc2c(c1)-c1ccccc1C2=O | -7% | 0.79µM* | -18
CCc1sc(C(=O)NCc2cc(C)n(C)n2)cc1Br | -36% | -13% | ?
CN(NC(=O)c1cccc(Cl)c1)c1nc(-c2ccccc2)nnc1C(F)(F)F | / | 1µM* | 3
O=C(CN1C(=O)C2(OCCCO2)c2ccccc21)NCCc1ccccc1 | -23% | 5% | 16
COc1ccc2oc(=Nc3cc(F)ccc3F)c(C(N)=O)cc2c1 | -109% | 0% | /
COc1ccc2c(c1)OC/C(=C\c1ccc(OC)c(O)c1)C2=O | 6.3µM* | / | /
COc1ccccc1Cc1noc(COc2cccc(C)c2C)n1 | 0%[0.074 µM] | -21% | -135*
Cc1sc(NC(=S)NC(=O)CCc2ccccc2)c(C(N)=O)c1C | -69%[10 µM] | ? | -121*
C=C1C(=O)O[C@@H]2[C@H]3O[C@]3(C)CCC=C(C)CC[C@@H]12 | -86% | / | /
O=C(O)c1cccc(N2C(=O)C3CC=C(Cl)CC3C2=O)c1 (configuration not stated) | -9% | -6% | 50
CCOC(=O)N1CCC(c2cc(=O)n3[nH]c(C)c(-c4ccc(F)cc4)c3n2)CC1 | -21% | 11µM* | -21
N#C/C(=N\O)c1nc(-c2ccccc2)cs1 | -7% | 8.9µM*! | -127*!
SMILES | HTT cytoprotect | HTT aggregate | PNC inhibitor
O=C(Nc1nc2c(s1)CN(Cc1ccccc1)CC2)c1cccc(S(=O)(=O)N2CCc3ccccc32)c1 | -24% | -15% | 27
CC(=O)Nc1c(NC(C)(C)C)c2ccccc2oc1=O | 4%[10 µM] | 16%[9.22 µM] | /
CCn1c2ccccc2c2cc(N=C3SC(CC(=O)Nc4ccccc4OC)C(=O)N3C)ccc21 (configuration not stated) | -37% | -6% | -15
COC(=O)c1ccccc1NC(=S)NC(=O)CC(C)C | -13% | 1% | 44
COc1ccc(S(=O)(=O)N(C(C)=O)c2ccc(OC(C)=O)c3ccccc23)cc1[N+](=O)[O-] | -4%[10 µM] | 6.3µM* | ?
CC(=O)Nc1nonc1-c1nc2ccccc2n1CC1CC1 | 30% | 7.1µM* | -94*
Cc1cccc(NC(=O)COC(=O)c2ccc3c(=O)n4c(nc3c2)CCC4)c1 | 14%[10 µM] | 1% | ?
Cc1ccccc1Cn1nc(C)c(NC(=O)c2cc(CC(C)C)on2)c1C | 8%[10 µM] | -1%[9.22 µM] | /
O=C(CSc1nnc(-c2ccncc2)o1)Nc1ccccc1Cl | 2%[0.074 µM] | 5% | -90*

High-throughput results deposited in PubChem BioAssay by National Center for Advancing Translational Sciences (NCATS).
